# From PubChem BioAssay AID868 (SRMLSC, 2007)
# Screen size: about 190,000 compounds; about 3,500 (1.8%) were called active. What follows is part of a selection rich in actives, with near analogues and random picks from the rest. Values without a mark were called inactive.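 The calls were made as follows: active = inhibition above a set limit, 3 SD over mean compound inhibition (cut at about 8.4% in these data); inactive = the rest.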
# Assay: inhibitors of the yeast RAM network, primary screen, dse1pr::URA3 reporter, 5-FOA selection (AID 868);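 also: 0% = DMSO-only wells with no growth and 100% = 10 µM 1-NA-PP1 full growth; inhibition rescues growth on 5-FOA so higher OD means more RAM inhibition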
# Conditions: S. cerevisiae dse1pr::URA3 reporter, 5-FOA growth OD615, 2 d; at 50 µM; hits give high values; analog-sensitive cbk1-as2 kinase mutant strain
row,SMILES,inhibition
1,Cc1ccc(CN2CCN(Cc3cn(C)nc3-c3ccccc3)CC2CCO)o1 (stereo not given),0.52%
2,O=C(CCC(=O)OCc1ccc(Cl)cc1)Nc1ccccc1,-0.63%
3,CCN(CC)S(=O)(=O)c1ccc(N(C)Cc2cccc(OC)c2OC)nc1,2.24%
4,Cc1cc(C)nc(NS(=O)(=O)c2ccc(N/C=C\C(=O)c3cccs3)cc2)n1,3.54%
5,COC(=O)[C@H](Cc1ccccc1)NC(=O)[C@@H]1C[C@H]1[C@@H](NC(=O)OCc1ccccc1)c1ccccc1,1.21%
6,CCOCCCNC(=O)C(NC(=O)c1ccccc1O)c1ccccc1 (stereo not given),0%
7,C=CCN(CC=C)C(=O)COC(=O)c1n[nH]c2ccccc12,2.26%
8,CC1CCN(c2ccc([N+](=O)[O-])cc2C(N)=O)CC1,1.09%
9,O=C(/C=C/c1ccc2c(c1)OCO2)NCc1cn2cc(Cl)ccc2n1,3.64%
10,CCCCc1nc(NCCN)c(C#N)c2c1CSC(C)(C)C2,1.35%
11,Cc1ccccc1Nc1nc(N)nc(CSc2ccccc2)n1,-0.26%
12,CCOC(=O)c1cnc(-n2nc(C)cc2C)nc1NNc1cc(C)nc(-c2ccccc2)n1,9.84% (active)
13,COc1ccc(F)c(-c2nc(CN3CCC(c4ccccc4)CC3)c(C)o2)c1,1.5%
14,CCN(CC)c1nc(-c2ccccc2)cc(C(F)(F)F)c1C#N,10.8% (active)
15,CCOC(=O)CSc1nc2c(sc(=S)n2CCc2ccccc2)c(=O)n1Cc1ccco1,10.1% (active)
16,COC(=O)c1nc(NC(=O)c2ccc(C(C)(C)C)cc2)n[nH]1,-0.27%
17,Nc1nc(SCc2ccc([N+](=O)[O-])cc2)c2ncn(C3OC(CO)C(O)C3O)c2n1 (stereo not given),1.26%
18,CCC(C)(C)NC(=O)CN(C(=O)CCC(=O)Nc1cc(C)ccn1)c1ccc2c(c1)OCCO2,1.5%
19,Cc1cccc(N2C(=O)CC(SC(N)=Nc3ccccc3)C2=O)c1 (stereo not given),5.62%
20,Cc1c(CN2CCCCC2)c(O)n(CCO)c(=O)c1C#N,1.68%
21,OCC(CO)(CO)NCc1ccc(-c2ccccc2)cc1,1.38%
22,COc1ccc(C(=O)CSc2nnc(COc3ccccc3)n2Cc2ccco2)cc1,9.29% (active)
23,CCCCC(C(=O)OCC(=O)c1ccc(OC)cc1)N1C(=O)c2ccccc2C1=O (stereo not given),12.2% (active)
24,CN(C)S(=O)(=O)c1cccc(NC(=O)COC(=O)c2cc(=O)[nH]c(=O)[nH]2)c1,0.97%
25,S=c1[nH]nc(/C=C/c2ccccc2)o1,-1.49%
